Experimental findings from PubChem BioAssay AID590 (National Center for Advancing Translational Sciences (NCATS), 2007) are described below.

In all, about 59,000 compounds went through this assay and about 6,500 (11%) were called active. Roughly 15% stayed inconclusive and do not appear here. Cut-off read from the data, not from the text of the source: active = max dye-equivalent concentration above about 10 nM; inconclusive = mostly about 1.1 nM to 9.6 nM; inactive = weaker than that. The sample as a whole holds a higher share of actives than the screen did.

The test is described as follows: qHTS Assay for Spectroscopic Profiling in A350 Spectral Region. As to conditions: Compound autofluorescence, 340/450 nm, Alexa 350 dye-equivalents; active compounds read high. Background: Quantitative high-throughput screening tests each substance at several concentrations.
Turning to `COc1ccc(C(=O)N2CCC3(CC2)CCN(c2ccccn2)CC3)cc1`, the max dye-equivalent concentration result was “inactive”.

Consider `Cc1ccc(C(c2nnnn2CS(=O)(=O)c2ccc(C)cc2)N2CCC(C(N)=O)CC2)cc1` (stereo not given), for which the max dye-equivalent concentration entry was “inactive”.

Turning to `CCOc1ccc2nc(NCCNS(=O)(=O)c3ccccc3)c(C#N)cc2c1`, the max dye-equivalent concentration is 86 nM (active).

For the molecule `Cn1c(=O)c2[nH]c(NCC3CCCO3)nc2n(-c2ccccc2)c1=O` (stereo not given), the max dye-equivalent concentration is 11 nM (active).

Take `Cc1ccc(Cn2c(C)nc3c(c2=O)c2nc4ccccc4nc2n3Cc2ccco2)cc1`: the max dye-equivalent concentration was 1000 nM (active).

Turning to `CC(C)(C)c1cc(C(=O)NCc2cccnc2)ccn1`, the max dye-equivalent concentration result is “inactive”.

In the case of `O=C(c1cccc(F)c1)N1CCC2(CCCN(Cc3ccncc3)C2)CC1`, the max dye-equivalent concentration entry is “inactive”.

Regarding `O=C(O)CN1C(=O)CC(Cc2ccccc2)C1=O` (stereo not given), the max dye-equivalent concentration result is “inactive”.

Take `COc1cc(Cl)c(C)cc1NC(=O)CSc1nnc(-c2cccnc2)n1Cc1ccco1`: the max dye-equivalent concentration entry was “inactive”.

`COc1ccccc1NC(=O)C1=C(C)Nc2ncnn2C1c1ccc(C)o1` (stereo not given): the max dye-equivalent concentration entry is “inactive”.

With `COc1ccccc1CNc1nc(-c2c(C)noc2C)nc2ccccc12`, the max dye-equivalent concentration entry was “inactive”.

Regarding `Cc1cc2nc(-c3ccc(NC(=O)c4cccnc4)cc3)oc2cc1C`, the max dye-equivalent concentration was 90 nM (active).

Turning to `Fc1ccccc1CCNc1nnnn1-c1ccccc1`, the max dye-equivalent concentration entry was “inactive”.

As to `CC(C)c1nc(N2CCOCC2)c(C#N)c2c1COC(C)(C)C2`, the max dye-equivalent concentration was 150 nM (active).

Regarding `N#Cc1c(N)n(CCOC(=O)c2ccc(Cl)cc2)c2nc3ccccc3nc12`, the max dye-equivalent concentration is 610 nM (active).

For `Cc1ccc(S(=O)(=O)N2CCN(C(=O)CCC(=O)NC3CCCc4ccccc43)CC2)cc1` (stereo not given), the max dye-equivalent concentration result was “inactive”.

On to `CCCC(=O)N1c2ccc(-c3csc(N)n3)cc2CC1C` (stereo not given), for which the max dye-equivalent concentration result was “inactive”.

In the case of `O=C(c1ccc2c(c1)N(Cc1ccc(F)cc1)C(=O)CS2)N1CCOCC1`, the max dye-equivalent concentration entry was “inactive”.

On to `Cc1cc(O)ccc1-c1cnc2ccccc2n1`, for which the max dye-equivalent concentration result was “inactive”.

`COc1cc(-c2nnc(Cn3cc(C(F)(F)F)ccc3=O)o2)cc(OC)c1OC`: the max dye-equivalent concentration result was “inactive”.

With `COc1ccc2c(c1OC)C(=O)OC2c1c(O)nc(SC)n(-c2ccccc2)c1=O` (stereo not given), the max dye-equivalent concentration entry is “inactive”.

For `COc1ccc(CCNS(=O)(=O)c2ccc(C(=O)NCc3ccco3)cc2)cc1OC`, the max dye-equivalent concentration result was “inactive”.

For the molecule `Cc1c(C(=O)OCc2cc(=O)n3cc(Br)ccc3n2)oc2ccccc12`, the max dye-equivalent concentration entry was “inactive”.

Take `CCCC(CCC(=O)OC)(C(=O)OCC)c1csc(N)n1` (stereo not given): the max dye-equivalent concentration result was “inactive”.

Regarding `CC(C)NC(=O)N1CCCC2(CCN(C(=O)c3cccn3C)CC2)C1`, the max dye-equivalent concentration entry was “inactive”.

Turning to `CCN(C(=O)CSc1ncn[nH]1)c1cccc2ccccc12`, the max dye-equivalent concentration result was “inactive”.

For `Cc1ccc(CN2C(=O)CCC2C(=O)NCCCN2CCCCC2C)cc1` (stereo not given), the max dye-equivalent concentration entry is “inactive”.

As for `O=C(CSc1nc(-c2ccco2)cc(C(F)(F)F)n1)NCc1cccs1`, the max dye-equivalent concentration entry was “inactive”.

For the molecule `CS(=O)(=O)N(CC(=O)N1CCN(Cc2ccc3c(c2)OCO3)CC1)c1ccc2c(c1)OCO2`, the max dye-equivalent concentration result is “inactive”.

Take `COC(=O)c1ccc(NC(=O)C(C)N2C(=O)c3ccccc3C2=O)cc1` (stereo not given): the max dye-equivalent concentration result was “inactive”.

In the case of `CCn1nc(NC(=O)c2ccco2)c2cc3ccc(C)cc3nc21`, the max dye-equivalent concentration was 86 nM (active).

With `COc1ccc(CSc2nc(N3CCOCC3)c3c(c2C#N)CC(C)(C)OC3)cc1`, the max dye-equivalent concentration is 34 nM (active).

On to `Cc1ccccc1NC(=O)c1cc(S(=O)(=O)N2CCOCC2)cs1`, for which the max dye-equivalent concentration result was “inactive”.

On to `CC(C)N1C(=O)C2C(C(=O)NC3CCCCC3)C3C=CC2(O3)C1C(=O)NC1CCCC1` (stereo not given), for which the max dye-equivalent concentration entry is “inactive”.

`C=CCn1c(COc2cccc3cccnc23)nnc1SCC(=O)OC`: the max dye-equivalent concentration entry was “inactive”.

As to `COc1cccc(N2CC(C(=O)Nc3c(C)cccc3C)CC2=O)c1` (stereo not given), the max dye-equivalent concentration is 19 nM (active).

Regarding `CC(C)C(=O)N1CCN(CCN=CC2=C(O)CC(c3ccco3)CC2=O)CC1` (stereo not given), the max dye-equivalent concentration entry is “inactive”.

For `CC[C@]1(O)CC2CN(CCc3c([nH]c4ccccc34)[C@@](C(=O)OC)(c3cc4c(cc3OC)N(C=O)[C@H]3[C@@](O)(C(=O)OC)[C@H](OC(C)=O)[C@]5(CC)C=CCN6CC[C@]43[C@@H]65)C2)C1` (stereo not given in full), the max dye-equivalent concentration entry is “inactive”.

For the molecule `O=C(O)[C@@H]1[C@@H](C(=O)O)[C@]23C[C@@]2(C(=O)O)[C@]2(C(=O)O)CCC3=C3CCCC312`, the max dye-equivalent concentration entry is “inactive”.

Regarding `COCCNc1ccnc(-c2cccc(NS(C)(=O)=O)c2)n1`, the max dye-equivalent concentration result is “inactive”.

Turning to `CN(C)CCCNc1c2c(c(C#N)c3nc4ccccc4n13)CCC2`, the max dye-equivalent concentration is 94 nM (active).

For the molecule `CSc1nnc(-c2ccncc2)n1CCCN1CCCC1=O`, the max dye-equivalent concentration entry is “inactive”.

For the molecule `Cc1ccc(S(=O)(=O)NC(=O)NN2C[C@H]3CCC[C@@H]3C2)cc1`, the max dye-equivalent concentration result is “inactive”.

As to `COC(=O)N1CN(C(=O)OC)CN(C(=O)OC)C1`, the max dye-equivalent concentration entry is “inactive”.

Turning to `Cn1nnc(NC(=O)CSc2ncn[nH]2)n1`, the max dye-equivalent concentration entry is “inactive”.

As for `O=C(Nc1ccc(Cl)cn1)Nc1cccs1`, the max dye-equivalent concentration result is “inactive”.

As to `Cn1nnc2cc(C(=O)NCCC3=CCCCC3)ccc21`, the max dye-equivalent concentration entry is “inactive”.

For `Cc1cc(C)nc(N(C#N)CC(=O)Nc2ccccc2)n1`, the max dye-equivalent concentration entry is “inactive”.

`CS(=O)(=O)Nc1cccc(-c2cncnc2Nc2ccccc2)c1`: the max dye-equivalent concentration result is “inactive”.

As for `CCN(CC)S(=O)(=O)c1cccc(C(=O)NCC(=O)OCC(=O)NCc2ccccc2)c1`, the max dye-equivalent concentration result was “inactive”.

Consider `CN1CCc2[nH]nc(-c3n[nH]c4c3CN(C)CC4)c2C1`, for which the max dye-equivalent concentration entry was “inactive”.

On to `CS(=O)(=O)c1ccc2nc(NC(=O)CN3CCCCCC3)sc2c1`, for which the max dye-equivalent concentration entry was “inactive”.

With `O=C(CSc1nc(-c2ccco2)cc(C(F)(F)F)n1)N1CCc2ccccc2C1`, the max dye-equivalent concentration entry was “inactive”.

Turning to `O=S(=O)(NCc1cccnc1)c1ccc(Br)s1`, the max dye-equivalent concentration entry is “inactive”.

`CSc1nc(N)c(C#N)c(-c2ccccc2Cl)c1C#N`: the max dye-equivalent concentration entry was “inactive”.
